Source: PubChem BioAssay (several laboratories)
The list is not random: actives were taken first. Their share in the collection is about 4.2%.
RecA splice inh – blocks M. tuberculosis RecA intein splicing; cell-free RecA intein splicing, fluorescence; inhibition, % (no concentration beside the values); actives 0.75% (n = 290,000); AID 2221; in the data active = inhibition above about 30%; inconclusive = no clear call, values can overlap the other calls;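 also: 0% = vehicle wells and 100% = reference inhibitor control wells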
CCHFV vOTU inh – blocks the CCHF virus ovarian tumor domain protease. CCHFV vOTU protease, Pep-AMC fluorescence. inhibition, % at 11.5 µM. actives 0.55% (n = 370,000). AID 651958; also: 0% = vehicle wells with enzyme and 100% = no enzyme wells
Mtb FBA inh – inhibits M. tuberculosis FBA enzyme; P9WQA3; purified M. tuberculosis FBA, fluorescence read-out; inhibition, % at 1 µM; actives 2.3% (n = 360,000); in the data active = inhibition above about 27%;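 also: 0% = vehicle and 100% = reference inhibitor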
Target sequence (P9WQA3 whole entry, looked up): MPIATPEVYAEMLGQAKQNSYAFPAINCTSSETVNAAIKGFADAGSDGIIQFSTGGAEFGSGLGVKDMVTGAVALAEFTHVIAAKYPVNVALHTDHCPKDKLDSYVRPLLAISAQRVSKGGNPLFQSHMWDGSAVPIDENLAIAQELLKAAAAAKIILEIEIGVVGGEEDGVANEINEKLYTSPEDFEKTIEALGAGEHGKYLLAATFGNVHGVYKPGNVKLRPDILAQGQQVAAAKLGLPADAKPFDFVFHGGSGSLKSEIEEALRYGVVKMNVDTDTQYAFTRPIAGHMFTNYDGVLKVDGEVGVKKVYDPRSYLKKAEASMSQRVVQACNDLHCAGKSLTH
Mtb betalactam – beta-lactam sensitization of Mtb H37Rv | M. tuberculosis H37Rv growth with meropenem, percent inhibition | inhibition, % at 25 µM | actives 0.27% (n = 330,000); call rule not given here;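 also: growth measured after seven days incubation then overnight dye step; 0% = bacteria only wells and 100% = bacteria with antibiotic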
GDH-TPI counter – inhibits GDH-TPI coupling enzymes, artifact for Mtb FBA screen. GDH-TPI coupled enzyme counterscreen, NADH absorbance. inhibition, % at 4.8 µM. actives 1.2% (n = 360,000). AID 588335;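 also: 0% = DMSO wells and 100% = wells lacking the enzyme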
* = called active by the depositor; ? = inconclusive; . = no result given; + = active, no number. Rule as the data show it, unless noted: active = inhibition above about 30%; inactive = the rest.

SMILES | RecA splice inh | CCHFV vOTU inh | Mtb FBA inh | Mtb betalactam | GDH-TPI counter
COc1cc(OC)c(/C=N/NC(N)=S)cc1Br | -3 | 8 | -1 | 42 | 35*
CC(C)(C)OC(=O)NCCC(=O)N/N=C/c1ccc2nccnc2c1 | 1 | 5 | 0 | -12 | 19
CCc1nnc(NS(=O)(=O)c2ccc(NC(=O)/C=C/c3ccc(OC)cc3OC)cc2)s1 | -4 | 19 | 4 | -2 | 40*
CCOC(=O)[C@@]12CN(C(=O)OC(C)(C)C)CC=C1N(Cc1ccc(OC)cc1)C(=O)[C@H]2CC(=O)N1CCCC1 | . | 3 | . | . | .
C(=C\c1ccccc1)/CSc1nnc(COc2ccccc2)n1Cc1ccco1 | . | 27 | . | . | .
O=C(NCc1ccccc1)c1ccc(=O)oc1 | -1 | 8 | 0 | -3 | 104*
Cc1cc(C)cc(Oc2coc3cc(O)ccc3c2=O)c1 | 0 | -14 | 24 | 0 | 1
Cc1noc(C)c1S(=O)(=O)Nc1ccc2c(c1)C(=O)N([C@H](C)CO)C[C@H](C)[C@@H](CN(C)C(=O)Nc1ccc3c(c1)OCO3)O2 | . | -4 | 3 | -3 | 1
CC(C)n1c(O)c(C=NCc2ccccc2)c(=O)[nH]c1=S | -2 | 9 | -4 | 9 | 40*
O=C(Nc1ccc(Oc2ccccc2)cc1)C1CCN(c2nnc(-n3cccc3)s2)CC1 | . | 3 | . | . | .
CC(C)(C)c1ccc2c(c1)OC(C(=O)N/N=C\c1ccc(-c3cccc(C(=O)O)c3)o1)CO2 (configuration not stated) | 0 | 24 | 9 | 1 | 39*
C=CCN1CCc2c(cc(O)c(O)c2Cl)C(c2ccccc2)C1 (configuration not stated) | -3 | -8 | -2 | -3 | 4
O=C(Nc1ccc(F)cc1)OCc1cn(Cc2cc(F)cc(F)c2)nn1 | . | 5 | . | . | .
Cc1cc(C(=O)N/N=C/c2ccc[nH]2)n[nH]1 | . | 10 | -4 | 3 | 39*
COc1cccc(CNC(=O)[C@H]2CCCN2C(=O)[C@H]2CCCN2C(=O)c2ccc(F)cc2F)c1 | . | -12 | . | . | .
N#C/C(=C(/O)CN1CCOCC1)c1nc2ccccc2s1 | 16 | 9 | 9 | -7 | 39*
C=CCNC(=O)CSc1n[nH]c(-c2cc(Cl)ccc2OC)n1 | 1 | -6 | 0 | 8 | -1
Nc1nc2c(ncn2[C@@H]2O[C@H](C(=O)NCCc3c[nH]c4ccccc34)[C@@H](O)[C@H]2O)c(=O)[nH]1 | . | 0 | . | . | .
N#Cc1cccc(-n2c(-c3ccccc3)nnc2-c2ccccc2)c1C#N | 1 | 3 | 0 | 4 | 6
O=C(CCN1C(=O)S/C(=C\c2ccc(F)cc2)C1=O)Nc1ccc(C(=O)O)c(O)c1 | 8 | 18 | 6 | 94 | 43*
O=C(NCc1c(F)cccc1F)C1C2C=CC3(CN(Cc4ccccc4)C(=O)C13)O2 (configuration not stated) | . | -8 | . | . | .
CCOc1ccc(-c2c(C(=O)N/N=C/c3sccc3C)nnn2-c2nonc2N)cc1 | -4 | 26 | -1 | 5 | 24
Cc1noc(/C=C/N(C)C)c1S(=O)(=O)N1CCCC(C(=O)NC2CCCCC2C)C1 (configuration not stated) | 2 | 6 | -2 | 2 | 62*
NNC(=O)c1[nH]c2ccc([N+](=O)[O-])cc2c1-c1ccccc1 | 3 | 7 | -2 | 15 | 7
Cc1ccc(S(=O)(=O)c2c(N)n(Cc3ccco3)c3nc4ccccc4nc23)cc1C | -8 | -67 | 91* | -15 | 40*
SMILES | RecA splice inh | CCHFV vOTU inh | Mtb FBA inh | Mtb betalactam | GDH-TPI counter
COc1cccc(/C=C2\SC(=O)N(CC(=O)NCCCn3ccnc3)C2=O)c1 | -1 | 15 | 5 | 0 | 24
Nc1nonc1-n1nnc(C(=O)N/N=C/c2cccs2)c1-c1ccc2c(c1)OCO2 | -1 | 21 | 2 | -4 | 39*
COC(=O)c1nn(-c2ccc3c(c2)CCN3C(C)=O)cc1O | -2 | -82 | 195* | 0 | 19
CCOc1ccc2[nH]c(=O)c(CN(CC3COCCO3)C(=O)c3ccc(C)cc3)cc2c1 (configuration not stated) | 3 | 9 | 20 | -4 | 4
Cc1ccc(C(=O)CSc2nnc(-c3ccccn3)n2-c2ccccc2)cc1 | . | -4 | . | . | .
Cc1ccccc1C(=O)N(C)[C@H]1C[C@H]2c3[nH]c4c(-c5ccccc5)cccc4c3CCN2C[C@H]1[C@H](C)O | . | -4 | . | . | .
CCN(Cc1ccccc1)c1ccc(/C=N/NC(=O)c2cccc(S(=O)(=O)N3CCOCC3)c2)cc1 | -457 | 9 | 4 | 5 | 43*
N#Cc1c(-c2ccccc2)cc(-c2ccccc2)[nH]c1=O | -22 | 7 | 12 | -4 | 12
COC(=O)C1CCCN(C(=O)C2CCN(S(=O)(=O)c3ccc([N+](=O)[O-])cc3)CC2)C1 (configuration not stated) | . | 3 | . | . | .
Cc1ccc2nc(-c3ccc(NS(=O)(=O)c4c(C)n(C)c(=O)n(C)c4=O)cc3)sc2c1 | -2 | -27 | 17 | -6 | 17
Cc1ccc2c(c1)c1nc3ccccc3nc1n2CCN1CCOCC1 | -6 | 5 | -3 | 56 | 34*
COc1ccc(OC)c(/C=N/NC(=O)CNC(=O)c2cccc3ccccc23)c1 | -3 | -116 | 145* | 0 | 6
c1ccc(-c2oc3ncnc(NCCCn4ccnc4)c3c2-c2ccccc2)cc1 | 11 | . | 51* | 97 | 6
CN(CCO)c1ccc2c(c1)Oc1ccccc1CN(Cc1cn(Cc3ccc(F)cc3)nn1)S2(=O)=O | . | -3 | . | . | .
CN(CCO)c1cccc2c1S(=O)(=O)N(Cc1cn(Cc3ccc(F)cc3)nn1)Cc1ccccc1O2 | . | -9 | . | . | .
O=C(O)CCn1c(CO)nc2ccccc21 | -1 | -12 | 1 | 3 | 5
COc1ccc(C2NC(=O)NC(C)=C2[N+](=O)[O-])cc1OC (configuration not stated) | -5 | 4 | 0 | -5 | 37*
COC(=O)c1cnn(-c2ccc(F)cc2F)c1/C=N/NC(N)=S | 0 | 4 | -1 | -11 | 36*
O=[N+]([O-])c1cc(/C=N\Nc2ccccn2)ccc1Cl | -1 | 4 | 1 | 6 | 11
CCOc1cccc2cc(-c3csc(NC(=O)CCC(=O)NCCN4CCCCC4C)n3)c(=O)oc12 (configuration not stated) | -7 | -9 | 0 | -2 | 34*
O=C(/C=C/c1ccccc1)c1ccc2c3c(cccc13)CC2 | 34* | 5 | 4 | 70 | 11
Cc1n[nH]c(C)c1CCN(C)C(=O)C1CCC(=O)N(CC2CCCCC2)C1 (configuration not stated) | . | -6 | 0 | ? | -4
O=c1oc(-c2ccc(O)c(O)c2)cc2cc(O)cc(O)c12 | . | 4 | 11 | -1 | 32*
Cc1oc2cc3oc(=O)c4c(c3cc2c1C)CCC4 | -2 | -4 | 1 | 3 | 0
CN(/N=C/c1ccncc1)c1cnc2ccccc2n1 | -8 | 22 | -5 | . | 33*
SMILES | RecA splice inh | CCHFV vOTU inh | Mtb FBA inh | Mtb betalactam | GDH-TPI counter
C#CCNC(=O)C[C@H]1C(=O)N(CCCOC)C2=CCCCC[C@]21C(=O)OC | . | 13 | . | . | .
CS(=O)(=O)Nc1ccc(C2=NN(C(=O)c3ccco3)C(c3cccc(F)c3)C2)cc1 (configuration not stated) | 1 | 2 | 3 | 3 | 31*
CC(=O)N[C@@H]1C[C@@H]2O[C@@H](CO)CC[C@@H]2O[C@@H]1CCc1ccc(C#CC2(O)CCCC2)cc1 | . | 0 | . | . | .
COc1cc2c(c(OC)c1OC)C(=O)C(=Cc1ccccc1)O2 | . | -8 | -1 | . | 36*
Cc1c[nH]c2cccc(-c3ccccc3)c12 | . | 1 | . | . | .
COc1ccc(-c2nnc(Nc3nc4c(OC)cccc4s3)o2)cc1 | -3 | 0 | 10 | ? | 63*
CCN(C(=O)CN1C(=O)S/C(=C\c2ccc(F)cc2)C1=O)C1CCS(=O)(=O)C1 (configuration not stated) | 2 | 13 | -1 | -7 | 36*
